Screens as filed in PubChem.
Most compounds without a hit are left out; they make up all but 6.6% or so of the library.
HT1080NT lethal – kills 2HG-producing HT-1080-NT fibrosarcoma cells; HT-1080-NT fibrosarcoma viability, CellTiter-Glo ATP luminescence, 48 h; 360,000 compounds, 1.6% hits; Potency, µM (doses to about 46.1 µM), for inactives: top-dose activity, negative = less viability, hits mostly cytotoxic; AID 686970;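 note: NT is the 2HG producing partner of a matched IDH1 knockdown line; 0% = DMSO-treated cells and -100% = media-only wells without cells; nearly all actives have a fitted effect of over 55% in size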
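Viability by CellTiter-Glo luminescence after 48 h compound exposure at 37C of HT-1080-NT cells (750/well, RPMI, 5% FBS). % activity scaled between DMSO wells and medium-only wells, then curve-fitted and categorized by curve class.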
HT1080 IDH1KD tx – toxicity to HT-1080 IDH1 knockdown cells (counter line) | HT-1080 IDH1 knockdown viability, ATP luminescence, 48 h | Potency, µM (top dose mostly 46.1 µM), for the others: at the top dose activity, negative = toxicity, actives largely listed as cytotoxic | 360,000 compounds, 2% hits | AID 686971;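 note: 0% = DMSO wells and -100% = cell-free medium wells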
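Viability of IDH1-knockdown HT-1080 fibrosarcoma cells was assessed by CellTiter-Glo after 48 h at 37 °C with titrated compound; concentration-effect curves were classified by fit quality and response size.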
HepG2 tox – counter-screen for TGF-b inhibitors: cytotoxicity in HepG2 cells; HepG2 CAGA-GFP viability, ATP luminescence, 18 h; 410,000 compounds, 0.76% hits; Potency, µM (doses to about 46.1 µM), without a hit: at the highest dose activity change, negative = cytotoxicity, usual class: cytotoxic
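CellTiter-Glo luminescence gave cytotoxicity after 18 hours at 37 degrees C. The cells were HepG2 CAGA-GFP in 1% FBS DMEM, stimulated with 500 pg/mL TGF-beta after compound addition. %Activity was normalised to no-cell wells (complete cell-killing) and DMSO (no toxicity), and curves were fitted and classified.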
TGFb SMAD3 inh – inhibitors of TGF-b signaling. Potency, µM (top dose mostly 46.1 µM), inactives show at the highest dose activity, negative = inhibition, most hits filed as inhibitors. HepG2 CAGA-GFP TGF-b/SMAD3 reporter, GFP fluorescence, 18 h; TGF-beta stimulated, 500 pg/mL final. 410,000 compounds, 1.2% hits. AID 588855; note: % is set by controls: 0 for no effect and ±100 for the full control effect; nearly all actives have a fitted effect of over 65% in size
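GFP signal (ex488/em500-530) from TGF-beta-stimulated HEPG2 CAGA-GFP cells, 500 pg/mL final, 18 h at 37 degrees C in DMEM plus 1% FBS, normalized to unstimulated and DMSO-stimulated controls.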
KB-3-1 tox – KB-3-1 parental cell cytotoxicity | 400,000 compounds, 1.4% hits | Potency, µM (doses to about 46.1 µM), usual class: cytotoxic | AID 1347075 | KB-3-1 viability, CellTiter-Glo ATP luminescence, 72 h; note: % is set by controls: 0 for no effect and ±100 for the full control effect; nearly all actives have a fitted effect of over 60% in size
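Cells are dispensed, compounds pinned in, plates held at 37 °C for 72 h, then CellTiter-Glo is added and luminescence read after 10 minutes. Cell line: parental KB-3-1 in phenol-red-free DMEM, 10% FBS.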
KB-V1 MDR tox – KB-V1 MDR subline cytotoxicity. KB-V1 MDR cells viability, CellTiter-Glo, 72 h. 400,000 compounds, 3.4% hits. AID 1347076. Potency, µM (titrated, usually from 46.1 µM), actives largely listed as cytotoxic; note: % is set by controls: 0 for no effect and ±100 for the full control effect; nearly all actives have a fitted effect of over 60% in size
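Compound-treated KB-V1 multidrug-resistant cells, 72 h, 37 degrees C; viability by CellTiter-Glo. Fitted qHTS curves give the values.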
* hit, by the source's call; i = inactive; ? = inconclusive; . = no result shown; [ ] = remark or other dose. Calls come from the whole dose curve; as a rule, active = well fitted curve in the direction sought with a large enough effect; inconclusive = small, poorly fitted or top-dose-only effect, or another doubt; inactive = no such curve, though single readings can be large; an effect the other way counts as inactive or inconclusive. Potency is the fitted concentration of half-maximal effect.

SMILES	HT1080NT lethal	HT1080 IDH1KD tx	HepG2 tox	TGFb SMAD3 inh	KB-3-1 tox	KB-V1 MDR tox
Cc1c(C(=O)NC(C)c2ccccc2)sc2ncnc(N(C)C3CCCCC3)c12 (centres undefined)	.	.	-3.2%	-1.6%	i	i
CCCc1ccc(OCC(=O)Nc2sc3c(c2C(=O)OC)CCCCC3)cc1	.	.	4.5%	-3.0%	.	.
COc1ccc(CNC(=O)C(C)Sc2nc3ccccc3c(=O)n2CC2CCCO2)cc1 (centres undefined)	2.1%	10.7%	-1.0%	-7.2%	i	5.8µM*
Cc1nc2c3ccccc3nc(NNC(=O)CCC(=O)N3CCN(c4cc(Cl)ccc4C)CC3)n2n1	.	.	-23.6%	?	i	i
COc1cccc(-c2cn3c(n2)sc2cc(C(=O)NCc4ccccc4F)ccc23)c1	.	.	-10.2%	?	.	.
O=C(Nc1cnn(C23CC4CC(CC(C4)C2)C3)c1)c1cnn2c(C(F)(F)F)cc(-c3ccco3)nc12	0.0%	-1.8%	0.1%	-2.3%	i	8.2µM*
CNC(=O)c1c(NC(=O)c2ccc(S(=O)(=O)N3CCCCC3C)cc2)sc2c1CCC2 (centres undefined)	.	.	-11.8%	7.5%	i	i
O=C(NCc1cccnc1)c1cccn1-c1ncc(C(F)(F)F)cc1Cl	-1.0%	-0.1%	2.1%	-17.5%	i	?
Brc1ccc(-c2ccc(CNCCSc3nnnn3-c3ccccc3)o2)cc1	.	.	-48.5%	?	i	i
CS(=O)(=O)N1N=C(c2ccccc2)CC1c1ccc2nccnc2c1 (centres undefined)	12.6%	11.5%	10.1%	2.8%	i	20.6µM*
C/C(=N\Nc1ccccc1)c1c(O)cc(C)oc1=O	?	11.6µM*	-9.2%	2.5%	i	i
Cc1ccccc1C(=O)NNC(=O)C(=O)N1CCCCC1	-7.4%	-6.1%	6.0%	7.9%	i	i
O=C1c2ccccc2C(=O)c2c(O)c(O)cc(O)c21	9.2µM*	?	-17.3%	-9.2%	i	i
COc1cc2c(cc1OC)C1(Nc3c-2c(C)nn3-c2ccccc2)C(=O)Nc2ccccc21 (centres undefined)	-18.6%	?	-15.8%	-3.5%	i	i
COc1ccc(OC)c(Nc2ncnc3c2cnn3-c2cccc(C)c2)c1	7.08µM*	7.08µM*	-29.9%	4.7%	?	?
O=C(c1cccc(S(=O)(=O)N2CCOCC2)c1)N1CCN(C/C=C/c2ccccc2)CC1	0.0%	0.0%	-9.0%	-4.5%	.	.
O=C(CCC(=O)Nc1ccc(Br)cc1)N/N=C/c1ccccc1O	10.3µM*	13µM*	-15.8%	-2.1%	?	?
COC(=O)[C@H](C(C)C)N(Cc1ccccc1)S(=O)(=O)CCNC1CCCC1	-1.3%	-7.2%	-30.3%	?	i	i
CC1(Cc2c(Cl)cccc2Cl)C(=O)Nc2cc(-c3ccccc3Cl)ccc21 (centres undefined)	?	?	-53.2%	?	i	?
CCOC(=O)c1sc2nc(CC(=O)OC)nc(NCc3ccc(Cl)cc3)c2c1C	2.0%	15.5%	1.1%	3.4%	i	?
CCc1ccccc1N1C(=O)N(CC(=O)c2ccc(OC)cc2)c2ccccc2S1(=O)=O	.	.	-2.0%	0.0%	i	i
Cc1ccc(C(=O)N2N=C(c3ccccc3O)CC2c2ccccc2)cc1 (centres undefined)	10.1%	12.2%	-29.3%	3.8%	i	i
COc1cc(-c2nnc(SCc3ccccc3Cl)o2)cc(OC)c1OC	3.6%	10.4%	-2.4%	9.8%	i	2.31µM*
CCn1cc(S(=O)(=O)c2ccc(C)cc2)c(=O)c2cc(F)c(N3CCCCCC3)cc21	.	.	6.9%	2.0%	i	?
CS(=O)(=O)N1CCN(C(=O)c2csc3ccccc23)CC1	5.4%	9.3%	6.0%	5.0%	i	i
SMILES	HT1080NT lethal	HT1080 IDH1KD tx	HepG2 tox	TGFb SMAD3 inh	KB-3-1 tox	KB-V1 MDR tox
COc1ccc(N/C=C2\CCc3ccccc3C2=O)cc1	?	?	11.2µM*	-29.7%	?	i
S=c1nc[nH]c2c1ncn2C1CCCO1 (centres undefined)	4.61µM*	8.2µM*	-28.9%	-19.4%	4.11µM*	?
CC1=C(/C=C/C(C)=C/C=C/C(C)=C\C(=O)O)C(C)(C)CCC1	-0.2%	-17.1%	-22.4%	-1.4%	i	i
COc1ccccc1N(C)S(=O)(=O)c1ccc(C(=O)Nc2ccncc2)cc1	-3.8%	-1.9%	0.8%	-1.9%	i	i
CCOC(=O)c1c(NC(=O)CSc2cn(CCNC(=O)c3ccc(OC)c(OC)c3)c3ccccc23)sc2c1CCCC2	.	.	-22.4%	?	i	i
CC1(C)N=C(SCC(=O)Nc2ccc(Cl)cc2Cl)C(c2ccccc2)=N1	0.1%	-2.3%	-13.1%	-12.7%	i	20.6µM*
Cc1ccc(-c2nc3ccccc3o2)cc1NC(=O)C(C)Oc1ccccc1 (centres undefined)	.	.	-11.2%	-1.6%	i	i
COc1ccc(NC(=O)CN(C)C(=O)/C=C/c2ccc(OCc3ccccc3)cc2)cc1	-21.8%	?	-37.8%	-22.5%	?	?
Clc1ccc2c(N/N=C/c3ccccc3Br)ccnc2c1	?	?	-39.4%	-5.6%	?	?
CC(=O)Nc1cc([N+](=O)[O-])ccc1OCc1ccccc1	1.2%	9.3%	2.3%	-8.8%	i	18.4µM*
CN(C(=O)COC(=O)c1ccc(-c2ccc(O)cc2)cc1)C1CCS(=O)(=O)C1 (centres undefined)	6.51µM*	18.4µM*	-2.4%	-11.2%	i	i
CC(=O)N1CCCc2cc(S(=O)(=O)N(C)CC(=O)Nc3cccc(C)c3C)ccc21	.	.	-10.8%	-1.0%	i	i
COc1cccc(CNC(=O)CCc2c(C)c3cc4c(C)coc4c(C)c3oc2=O)c1	.	.	-29.3%	-25.8%	.	.
Cc1cc(C)n(-c2ccc(Cl)c(C(=O)OCC(N)=O)n2)n1	-19.1%	0.0%	-34.0%	7.7%	i	i
CC(=O)N1CCN(c2ccc(NCc3ccc(-c4ccc(Br)cc4)o3)cc2)CC1	.	.	-26.5%	-17.2%	9.2µM*	i
O=C(NCc1cccs1)C1CCN(c2ccc(S(=O)(=O)N3CCOCC3)cc2Cl)CC1	?	?	3.2%	?	2.31µM*	3.66µM*
CC(=O)Nc1ccc(NC(=O)c2cc3c(=O)n(Cc4cccnc4)ccc3nc2C)cc1	.	.	17.8µM*	-2.2%	i	i
CCCCOP(=O)(OCCCC)C(Nc1ccccc1)c1ccc2c(c1)OCO2 (centres undefined)	-6.8%	-26.2%	-27.4%	?	?	7.31µM*
COc1ccc(NC(=O)c2c(NCc3ccc(N(C)C)cc3)sc3c2CCC3)cc1	.	.	-24.5%	-11.6%	i	i
Cc1ccc(NC(=O)N2CCC(CN3CCC(C)CC3)CC2)cc1F	.	.	0.4%	21.8%	i	i
COc1ccc(-c2c(C)nn(Cc3ccccc3)c2N)cc1	-5.6%	-13.1%	0.0%	11.4%	i	20.6µM*
